# According to PubChem BioAssay (NCI):
# About 83,000 compounds went through this panel and 20% of them were active in at least one assay; those are over-represented in the sample as a whole.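 Activity criterion: percent growth below 10, measured after cells in 96-well plates were exposed to a single compound concentration for 48 hours.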 Unmarked numbers belong to inactive results. The source made the active and inactive calls.
# Assays:
# Experiment in all cases: NCI-60 one-dose screen, 48 h (100 = growth as untreated, 0 = no growth, -100 = all killed)
# Settings in all cases: 10 µM unless noted
# HCT-15 colon = system: HCT-15 colon
# SNB-75 CNS = system: SNB-75 CNS
# SNB-19 CNS = system: SNB-19 CNS
# PC-3 prostate = system: PC-3 prostate
# SK-MEL-5 melanoma = system: SK-MEL-5 melanoma
# UACC-62 melanoma = system: UACC-62 melanoma
# LOX IMVI melanoma = system: LOX IMVI melanoma
# SK-MEL-28 melanoma = system: SK-MEL-28 melanoma
# U251 CNS = system: U251 CNS
# HT29 colon = system: HT29 colon
Structure (SMILES),growth (HCT-15 colon),growth (SNB-75 CNS),growth (SNB-19 CNS),growth (PC-3 prostate),growth (SK-MEL-5 melanoma),growth (UACC-62 melanoma),growth (LOX IMVI melanoma),growth (SK-MEL-28 melanoma),growth (U251 CNS),growth (HT29 colon)
Cc1nc(Nc2ccc(NC(=S)Nc3ccccc3)cc2)nc2nc(SCc3ccccc3)[nH]c(=O)c12,108%,104%,102%,100%,99.7%,81.7%,101%,115%,–,–
COc1cccc(-c2nc3sccn3c2-c2ccnc(NCCNS(=O)(=O)c3c(Cl)cccc3Cl)c2)c1,47.3%,42.8%,77%,41.2%,26%,28.6%,58.6%,90.4%,–,–
COc1ccc(-n2sc(=O)n(Cc3ccc(COC(=O)C(C)c4ccc(CC(C)C)cc4)cc3)c2=O)cc1 (stereo not given),36.3%,46.7%,80.5%,61.7%,–,55.2%,-75.9% (active),52.8%,75.3%,–
COc1cc(/C=C/C(=O)c2cccc(-n3cc(-c4ccc(Cl)cc4)[nH]c3=O)c2)cc(OC)c1OC,40.3%,84.9%,75.5%,47.7%,58.2%,72.4%,-47.4% (active),86.5%,30.9%,–
COc1ccc(-c2cn(-c3cccc(C(=O)/C=C/c4cc(OC)c(OC)c(OC)c4)c3)c(=O)[nH]2)cc1,3.15% (active),49.6%,34.2%,20.6%,-54% (active),-42.8% (active),-68% (active),-33.9% (active),-51.8% (active),–
O=c1[nH]nc(-c2ccc(Cl)cc2)cc1Cc1ccccc1,103%,88.3%,101%,90.9%,105%,79.3%,93.4%,114%,92.5%,–
Cc1nc(Nc2cccc(NC(=O)Nc3ccc(Cl)cc3)c2)c2ccccc2n1,77%,85.3%,99.9%,77.9%,91.5%,76.4%,88.7%,102%,91.9%,–
C=CCN1C(=O)[C@]2(SC1=S)[C@H](c1cccc(Cl)c1)CN(C)[C@]21C(=O)NC2C=CC(Cl)=C[C@H]21 (stereo not given in full),27%,44.4%,59.9%,7.5% (active),42%,36.1%,13.3%,64.1%,67.8%,–
CCCCCCCCn1cc(C2=C(c3coc4ccc(OC)cc34)C(=O)NC2=O)c2ccccc21,97.4%,84.8%,108%,107%,99.2%,96.2%,61.2%,101%,97.2%,–
Cn1nnnc1-c1ccc(N)cc1,98.9%,88.4%,105%,93.9%,102%,99.7%,95.1%,103%,100%,–
COc1ccc(-c2nnc(-c3ccc4c(c3)nc(-c3ccccc3)n4C3CCCCC3)o2)cc1,41.9%,98.7%,86%,18.5%,24.9%,43.7%,36.9%,88.5%,71.3%,–
Cc1c(C(=O)O[C@H]2[C@@H]3[C@H](C)CC[C@H]3[C@]3(C)O[C@@]2(C2CCCCC2)C[C@H]3OC(=O)CO)ccc2ccccc12,14.2%,82.6%,60.8%,9.25% (active),68.6%,61.3%,–,59.7%,4.41% (active),–
NS(=O)(=O)c1cn(-c2ncnc3nc[nH]c23)ccc1=O,–,75.4%,97.2%,96.1%,97.6%,89.7%,99.9%,105%,102%,101%
O=S(=O)(Nc1ccsc1-c1nc(-c2ccccc2)no1)c1cc(Cl)cc(Cl)c1,–,73%,98.8%,86.7%,93.5%,83.6%,96.5%,88.2%,97.8%,98.5%
NC(=O)CC1(O)C=C(Br)C(=O)C(Br)=C1,–,76.4%,106%,–,92.7%,108%,86.1%,21.5%,95.6%,75.8%
Cc1cc(N(CCCNc2ccnc3cc(Cl)ccc23)Cc2ccccn2)nc(N2CCCC2)n1,–,75.4%,91.2%,50.5%,65.6%,95.1%,–,88%,74.8%,44%
Cc1cc(-c2ccccc2)cc(SC#N)[n+]1[O-],–,78.5%,41.2%,38.7%,32.6%,28.8%,29.7%,45.1%,24.1%,50.6%
CC(=O)Nc1cccc(C2=CC(c3ccc(C)cc3)n3ncnc3N2)c1 (stereo not given),–,94.2%,–,84.1%,91.3%,85.6%,93.8%,107%,97.3%,109%
CCCCCCCSc1ccc(C(=O)O)cc1,–,71.2%,95.4%,99.9%,108%,98.6%,103%,105%,95.1%,112%
CCOc1ccc(S(=O)(=O)c2ccc(C)cc2)c2c1no[n+]2[O-],–,54.7%,87.9%,82.1%,72.5%,78.5%,87.1%,104%,80.1%,52.8%
COc1ccc(-c2nnc(SCC(=O)NC3=NN=C(c4ccccc4)CS3)o2)cc1,–,88.1%,90.8%,86.8%,107%,95.2%,101%,109%,87.2%,96.1%
CCN(CC)CCOC(=O)Nc1ccccc1Cl,–,108%,99.4%,71.7%,105%,99.2%,–,108%,99.3%,80.4%
CN1CCC(=C2c3ccccc3C=Cc3ccccc32)CC1,–,47.8%,91.7%,64.9%,68.6%,82.5%,–,85.9%,59.8%,61.9%
C=C(CNCCc1ccc(O)cc1)[C@@H]1CC[C@]2(COC3CCCCO3)CC[C@]3(C)[C@H](CC[C@@H]4[C@@]5(C)CCC(NCCO)C(C)(C)[C@@H]5CC[C@]43C)[C@@H]12 (stereo not given in full),–,-17.6% (active),-93.9% (active),-92.6% (active),-95.4% (active),-85.9% (active),–,-94.4% (active),–,-90.3% (active)
c1ccc([P+](CCCc2n(Cc3ccc4ccccc4c3)c3ccccc3[n+]2Cc2ccc3ccccc3c2)(c2ccccc2)c2ccccc2)cc1,–,–,38.5%,67.5%,–,37.8%,13.8%,37.1%,46.5%,23.9%
COc1ccc(/C=N/NC(=O)Cn2c(-c3ccc(S(C)(=O)=O)cc3)nc3cc(Cl)ccc32)cc1,–,26.5%,21.6%,18.4%,12.7%,26.1%,30.8%,52.7%,10.4%,3.57% (active)
Cc1cc(-c2ccc(N(C)C)cc2)c2sc(=O)[nH]c2n1,–,53.2%,55.7%,80.8%,33.3%,42.5%,51.6%,69%,50.2%,70%
